Sampled rows, rich in hits. Any-hit rate of the full collection: about 2.5%.
Marburg entry inh = inhibitors of Marburg virus binding or cell entry | Marburg virus pseudotyped entry inhibition, cell reporter | 300,000 tested, 1.8% active | Potency, µM (series often up to 37.8 µM), without a hit: at the highest dose activity change, negative = inhibition, hits mostly inhibitors | AID 540276; calls by dose curve; tested in HEK293 cells
Lassa entry inh = blocks Lassa virus binding to or entry into cells. 300,000 tested, 1.2% active. Lassa virus pseudotype entry inhibition, cell reporter. Potency, µM (series often up to 37.9 µM), for the others: top-dose activity change, negative = inhibition, hits mostly inhibitors. AID 540256; calls by dose curve; tested in HEK293 cells; further: nearly all actives have a fitted effect of over 50% in size
VACV Venus inh = vaccinia inhibition (Venus reporter); Vaccinia virus Venus reporter expression, fluorescence; AID 720580; Potency, µM (doses to about 36.5 µM), without a hit: top-dose activity change, negative = inhibition, usual class: inhibitors; 330,000 tested, 0.46% active; calls by dose curve; tested in A549 cells; further: nearly all actives have a fitted effect of over 30% in size
Vaccinia mCherry = inhibitors of vaccinia virus infection (mCherry reporter signal). 310,000 tested, 0.63% active. Vaccinia virus mCherry reporter infection, fluorescence. Potency, µM (titrated, usually from 36.5 µM), for inactives: top-dose activity change, negative = inhibition, most hits filed as inhibitors; calls by dose curve; tested in A549 cells; further: nearly all actives have a fitted effect of over 35% in size
Numbers without * were called inactive; i = inactive; ? = inconclusive; . = not tested or not shown; ! = a repeat was not active; [ ] = another dose, or the depositor's remark. On the % scale 0 is the no-effect control and ±100 the full control effect; potency means the concentration at half of the fitted maximal effect.

SMILES | Marburg entry inh | Lassa entry inh | VACV Venus inh | Vaccinia mCherry
COc1ccc(C(OCC(O)CNCCc2ccccc2)c2ccc(OC)cc2)cc1 (stereo not given) | ? | ? | -26% | i
Cc1cccn2c(=O)c3cc(C(=O)NC(C)c4ccccc4)c(=N)n(CCCn4ccnc4)c3nc12 (stereo not given) | 4.5µM* | ? | -18% | -12%
COc1ccccc1C(c1nnnn1Cc1ccco1)N1CCN(c2cccc(C)c2C)CC1 (stereo not given) | ? | 9.2µM* | . | .
CCOC(=O)c1c(NC(=O)C(C)N2CCN(C(=O)c3ccco3)CC2)sc2c1CCCC2 (stereo not given) | ? | 11µM* | ? | ?
CC(=O)/C=C/c1ccccc1 | . | . | -5% | i
Cc1ccc2nc(-c3ccc(O)cc3)oc2c1 | 5.6µM* | ? | -6% | -29%
C/C=C/C(=O)OCC(=O)Nc1cc([N+](=O)[O-])ccc1Cl | -4% | 12% | ? | 11µM*
CN(C)c1ccc(N=Cc2ccncc2)cc1 | . | . | 7% | 24%
Cc1ccc(NC(=O)Cn2c(O)c(N=NC(N)=O)c3ccccc32)cc1 | ? | ? | -14% | -7%
CCCCOc1ccc(N(CC(=O)NC(C)(C)CC)C(=O)CCC(=O)Nc2ccccn2)cc1 | 8.9µM* | ? | -27% | -9%
O=S(=O)(c1cccc(Br)c1)N1CCN(c2nc(-c3cccs3)nc3ccccc23)CC1 | . | . | -18% | -9%
O=C(OCc1cn([C@H]2CN(C(=O)c3cccs3)[C@@H](c3ccc(Cl)cc3)C[C@H]2O)nn1)c1ccccc1 | . | 7%[46.1 µM] | . | .
CC1(C)CN(c2ccccc2)C(=O)[C@@H]1CC(=O)Nc1ccccc1 | . | 7%[46.1 µM] | . | .
Cc1noc(C)c1C(c1ccccc1)S(=O)(=O)c1ccccc1 (stereo not given) | ? | ? | -17% | -14%
CCSc1nnc(NC(=O)NC(CC)(C(F)(F)F)C(F)(F)F)s1 | ? | ? | 28µM* | .
COC1=CC2C(=O)C([C@@H]3c4ccccc4C[C@]23C)C1(O)c1cccc(OC)c1 (stereo not given in full) | 4%[14.2 µM] | . | . | .
Cc1ccc(NCCN(C)C)c2c(=O)c3cc(O)ccc3sc12 | ? | 4µM* | ? | 1.4µM*
O=C1N=NC(c2ccccc2)c2ccccc21 (stereo not given) | 1% | . | . | .
C1CCC(C(CC2CCCCN2)C2CCCCC2)CC1 (stereo not given) | ? | 18µM* | 13µM* | 11µM*
COCCCNc1ncnc2sc(C(=O)N3CCCCC3)c(C)c12 | . | . | 0% | -9%
CC(C)(C)c1ccc(C2CC2C(=O)N/N=C\c2ccc[nH]2)cc1 (stereo not given) | ? | ? | 4µM* | ?
O=c1cnn(Cc2ccc(F)cc2)c2ccccc12 | 13%[46.1 µM] | 5%[46.1 µM] | -4% | -19%
COc1ccc(CNC(=O)c2cnn(-c3nccc(-c4ccco4)n3)c2C)cc1OC | . | . | -14% | ?
O=C(CN1CCN(S(=O)(=O)c2ccc(F)cc2)CC1)Nc1ccc(Cl)c(C(F)(F)F)c1 | ? | 11µM* | ? | .
Cc1nc2c(o1)CCc1ccccc1[C@H]2N1CCN(C)CC1 | -15% | . | . | .
SMILES | Marburg entry inh | Lassa entry inh | VACV Venus inh | Vaccinia mCherry
COc1ccc(-c2ccc(-c3nc4c(c(=O)[nH]c(=O)n4Cc4ccccc4)n3C)o2)c([N+](=O)[O-])c1 | -2% | -2% | 4% | -7%
CC1CCN(CCCCOc2ccc(C(=O)c3ccccc3)cc2)CC1 | ? | 16µM* | -11% | -11%
Cc1ccc(Nc2cc(C)nn2-c2nc(C)cc(=O)[nH]2)cc1 | 2.8µM* | 1.6µM* | ? | 2.2µM*
CC(C)N(c1ccc(C=O)cc1)C(C)C | . | . | -9% | -15%
O=C(NCC1Cc2cccc(-c3ncccn3)c2O1)C1CCCO1 (stereo not given) | . | . | -9% | -18%
CCCCNC(=O)c1sc2ncnc(NCC3CCCO3)c2c1C (stereo not given) | . | . | 3% | -7%
Cn1c(C2CCC2)nc2cc(C(=O)N3CCOc4ccccc4C3)cc(NC(=O)C3CCCO3)c21 (stereo not given) | . | . | -4% | -18%
COC(=O)C1=C(C)N(Cc2ccccc2)C(=NCCc2c[nH]c3ccccc23)N[C@H]1c1ccccc1 | . | . | -19% | -21%
C(=C\c1nc(N2CCCCCC2)c2ccccc2n1)/c1ccccc1 | 11µM* | -5% | ? | ?
Cc1ccc(O)c(N=NC2=C(O)CC(C)(C)CC2=O)c1 | 10µM* | ? | ? | ?
CCN1CCN(C(=O)/C=C/c2ccc(C(C)C)cc2)CC1 | ? | -1%[46.1 µM] | -11% | -7%
COc1cc(OC)c(NC(=O)Nc2ccc3c(c2)N(C)C(=O)c2ccccc2S3)cc1Cl | 10µM* | -24%[46.1 µM] | ? | -14%
Cn1cc(/C=C/c2ccc3ccccc3n2)c2ccccc21 | . | . | 21% | -22%
COc1ccc(/C=N/Nc2nc(-c3ccc(C)cc3)c(NC(C)=O)s2)cc1 | 15%[46.1 µM] | 11%[46.1 µM] | -18% | 10µM*
NC(N)=Nc1ccc2[nH]c3c(c2c1)C[C@@]1(O)[C@H]2Cc4ccc(O)c5c4[C@@]1(CCN2CC1CC1)[C@H]3O5 | 26µM* | 2.3µM* | -5% | -14%
CC(=O)OC[C@H]1O[C@@H](ON=CC[C@@H]2C=C[C@@H](OC(C)=O)[C@@H](COC(C)=O)O2)[C@@H](OC(C)=O)[C@@H](OC(C)=O)[C@@H]1OC(C)=O | -12%[14.2 µM] | . | . | .
CC(C)(C)C(=O)Nc1ccc(C(=O)N/N=C/c2ccccc2OC(=O)c2ccc(Cl)cc2)cc1 | ? | ? | ? | 7.9µM*
O=C1N=C2C=CC(Cl)=CC2C(c2ccccc2)=N1 (stereo not given) | 9% | . | . | .
CCCCCCCCCCCCCCCCOC[C@H](COP(=O)([O-])OCC[N+](C)(C)C)OC(C)=O | . | . | -8%[3.33 µM] | -10%[3.33 µM]
C#CCN(C[C@@H]1[C@@H](OC(=O)NCc2ccccc2F)[C@@H](OC(=O)NCc2ccccc2F)Cn2c(=O)ccc(=O)n21)S(=O)(=O)c1ccc(C)cc1 | . | . | 7.1µM* | ?
CCN(CC)CCCNC(=O)c1ccc(OCC(=O)Nc2ccccc2C(F)(F)F)c(OC)c1 | 11µM* | ? | -17% | i
COc1ccc(C(=O)N/N=C/c2ccccc2OC(=O)c2ccccc2)cc1 | 13µM* | ? | ? | 2µM*
N#Cc1nc(Cc2ccccc2)oc1N1CCC(Cc2ccccc2)CC1 | -18% | 7.1µM* | -12% | .
Cc1onc(-c2ccccc2Cl)c1C(=O)Nc1ccccc1C(N)=O | -19% | -5% | -15% | .
Cc1cnc2c(C)cccc2c1C | . | . | 2% | -8%
SMILES | Marburg entry inh | Lassa entry inh | VACV Venus inh | Vaccinia mCherry
COc1cccc(Nc2nc(C(N)CCc3ccccc3)cs2)n1 (stereo not given) | . | . | -16% | 9%
CN1CCN(CC(=O)N2CCn3c4c(c5cc(C6CCCCC6)ccc53)CCCC42)CC1 (stereo not given) | ? | ? | ? | 11µM*
CCCCCCCCC[n+]1cccc2c3ccccc3ccc21 | 2µM* | 2.8µM* | 11µM* | .
O=S1(=O)C=C(Sc2nc3cc(Cl)ccc3o2)c2ccccc21 | 7.9µM* | ? | 4% | -13%
CC(O)(COc1ccccc1)c1ccc2c(c1)CN(Cc1cccc3ncccc13)CCO2 (stereo not given) | . | . | -4% | -19%
COC(=O)C1=C(C(=O)OC)[C@@H]2N(C)c3ccccc3[C@@]23C[C@@H](CO)N(C(=O)NC2CCCCC2)C3=N1 | -2%[14.2 µM] | . | . | .
Cc1ccc(S(=O)(=O)N[C@@H](CCCCN)C(=O)CCl)cc1 | 13µM*! | -34% | 2% | -15%

Assay outcomes deposited in PubChem BioAssay by National Center for Advancing Translational Sciences (NCATS).
